# Laboratory results taken from PubChem BioAssay (NCATS).
# Values joined by “and” are separate entries in the source; they are usually repeats but may differ in a detail not shown here. Equal values may be shown once. Records with an inconclusive call do not appear. Where a call stands in place of a potency, no number is given. Values without a mark were called inactive. Active and inactive are the calls of the source. The call rests on the fitted dose curve; in most records, active means well fitted curve in the direction sought with a large enough effect; inconclusive means small, poorly fitted or top-dose-only effect, or another doubt; inactive means no such curve, though single readings can be large; an effect the other way counts as inactive or inconclusive.
# Tests used:
# [1] = test system: Zika virus NS2B-NS3 protease (linked construct); experiment: Primary screen NINDS Rhodamine qHTS for Zika virus inhibitors (AID 1347160); further: nearly all actives have a fitted effect of over 55% in size; further: potency means the concentration at half of the fitted maximal effect
# Procedure, shortened: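 In 10 mM Tris-HCl pH 8.0 containing 0.01% Tween 20, linked NS2B-NS3 protease (25 nM final) is exposed to test compounds for 15 min. Cleavage of 1.5 microM Rhodamine110 substrate is tracked by fluorescence over 15 min.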
# [2] = qHTS to identify inhibitors of the type 1 interferon - major histocompatibility complex class I in skeletal muscle: primary screen against the NCATS Pharmaceutical Collection (AID 1347407);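 further: luminescence of HiBiT knocked into endogenous HLA-B as interferon-induced MHC class I level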
# Procedure, shortened: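 Immortalized human myoblasts (C25cl48) with HiBiT knocked into endogenous HLA-B*08:01 were stimulated with 4 ng/ml IFN-beta and treated with compounds (8-point, 1:5, top 46 uM final) for 24 h at 37 C; HiBiT lytic luminescence read.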
# [3] = qHTS to identify inhibitors of the type 1 interferon - major histocompatibility complex class I in skeletal muscle: primary screen against the NCATS LOPAC collection (AID 1347405);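 further: lytic HiBiT luminescence reporting HLA-B protein level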
# Procedure, shortened: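 Luminescence from HiBiT fused to endogenous HLA-B in CRISPR-engineered human myoblasts served as the read-out. Cells received 4.0 ng/ml IFN-beta plus compound (seven concentrations, 1:4.3 steps, highest 46 uM final) for 24 hrs before lytic detection.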
# [4] = Confirmatory screen NINDS Rhodamine qHTS for Zika virus inhibitors (AID 1347161); further: potency means the concentration at half of the fitted maximal effect; nearly all actives have a fitted effect of over 60% in size
# Procedure, shortened: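 Percent inhibition, normalized to uninhibited and enzyme-free controls, is fitted to a 4-parameter Hill equation. Fluorescence change comes from a 15-min cleavage of 1.5 microM bis-peptide Rhodamine110 substrate by 25 nM linked NS2B-NS3 at room temperature.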
# [5] = test system: Zika virus NS2B-NS3 protease (linked); experiment: 384 well plate NINDS AMC confirmatory qHTS for Zika virus inhibitors (AID 1347163); further: nearly all actives have a fitted effect of over 50% in size; further: potency means the concentration at half of the fitted maximal effect;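 on activity change, negative = inhibition: linked protease at 5 30 or 60 nM final depending on run; fluorescence of AMC released from Ac-VKTGKR-AMC peptide cleaved by the protease; top concentration of the series differs between compounds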
# Procedure, shortened: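 Linked NS2B-NS3 protease (final 5 nM, 30 nM or 60 nM) was preincubated with compounds (final up to 1 mM) for ~15 minutes. Ac-VKTGKR-AMC substrate (final 30 microM) then reacted for 25 minutes at room temperature in the dark. Fluorescence (ex 355/em 460 nm) was normalized to no-enzyme and no-inhibitor controls.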
# [6] = test system: Zika virus NS2B-NS3 protease (linked construct); experiment: 384 well plate NINDS Rhodamine confirmatory qHTS for Zika virus inhibitors (AID 1347164);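 further: fluorescence from protease cleavage of Ac-LKRR-rhodamine 110 substrate; potency means the concentration at half of the fitted maximal effect; nearly all actives have a fitted effect of over 65% in size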
# Procedure, shortened: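 Linked protease at a final 5 nM, 30 nM or 60 nM was preincubated ~15 min with compounds, then given 10 microM Ac-LKRR-Rhodamine 110. Fluorescence (ex 485/em 538 nm) after 25 min in the dark at room temperature.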
# [7] = Vero cells viability qHTS for Zika virus inhibitors (AID 1347167); further: potency means the concentration at half of the fitted maximal effect
# Procedure, shortened: (§1)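 Counter-screen for cytotoxicity of hits from NS2B-NS3 protease qHTS. Overnight-attached cells (2.5 x 10^5 cells/mL, DMEM/4% FBS) were dosed in titration, incubated 24 to 48 hours, then assayed by CellTiter Glo.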
# [8] = HepG2 cells viability qHTS for Zika virus inhibitors (AID 1347168); further: potency means the concentration at half of the fitted maximal effect
# Procedure, shortened: as §1
# [9] = molecular target: Lysine-specific demethylase 5B (Homo sapiens) (UniProt Q9UGL1); experiment: Optimization screen for KDM5B Histone Demethylases FDH coupled qHTS against the LOPAC library (AID 1347166)
# Sequence of Lysine-specific demethylase 5B (Homo sapiens) (Q9UGL1 whole entry, looked up): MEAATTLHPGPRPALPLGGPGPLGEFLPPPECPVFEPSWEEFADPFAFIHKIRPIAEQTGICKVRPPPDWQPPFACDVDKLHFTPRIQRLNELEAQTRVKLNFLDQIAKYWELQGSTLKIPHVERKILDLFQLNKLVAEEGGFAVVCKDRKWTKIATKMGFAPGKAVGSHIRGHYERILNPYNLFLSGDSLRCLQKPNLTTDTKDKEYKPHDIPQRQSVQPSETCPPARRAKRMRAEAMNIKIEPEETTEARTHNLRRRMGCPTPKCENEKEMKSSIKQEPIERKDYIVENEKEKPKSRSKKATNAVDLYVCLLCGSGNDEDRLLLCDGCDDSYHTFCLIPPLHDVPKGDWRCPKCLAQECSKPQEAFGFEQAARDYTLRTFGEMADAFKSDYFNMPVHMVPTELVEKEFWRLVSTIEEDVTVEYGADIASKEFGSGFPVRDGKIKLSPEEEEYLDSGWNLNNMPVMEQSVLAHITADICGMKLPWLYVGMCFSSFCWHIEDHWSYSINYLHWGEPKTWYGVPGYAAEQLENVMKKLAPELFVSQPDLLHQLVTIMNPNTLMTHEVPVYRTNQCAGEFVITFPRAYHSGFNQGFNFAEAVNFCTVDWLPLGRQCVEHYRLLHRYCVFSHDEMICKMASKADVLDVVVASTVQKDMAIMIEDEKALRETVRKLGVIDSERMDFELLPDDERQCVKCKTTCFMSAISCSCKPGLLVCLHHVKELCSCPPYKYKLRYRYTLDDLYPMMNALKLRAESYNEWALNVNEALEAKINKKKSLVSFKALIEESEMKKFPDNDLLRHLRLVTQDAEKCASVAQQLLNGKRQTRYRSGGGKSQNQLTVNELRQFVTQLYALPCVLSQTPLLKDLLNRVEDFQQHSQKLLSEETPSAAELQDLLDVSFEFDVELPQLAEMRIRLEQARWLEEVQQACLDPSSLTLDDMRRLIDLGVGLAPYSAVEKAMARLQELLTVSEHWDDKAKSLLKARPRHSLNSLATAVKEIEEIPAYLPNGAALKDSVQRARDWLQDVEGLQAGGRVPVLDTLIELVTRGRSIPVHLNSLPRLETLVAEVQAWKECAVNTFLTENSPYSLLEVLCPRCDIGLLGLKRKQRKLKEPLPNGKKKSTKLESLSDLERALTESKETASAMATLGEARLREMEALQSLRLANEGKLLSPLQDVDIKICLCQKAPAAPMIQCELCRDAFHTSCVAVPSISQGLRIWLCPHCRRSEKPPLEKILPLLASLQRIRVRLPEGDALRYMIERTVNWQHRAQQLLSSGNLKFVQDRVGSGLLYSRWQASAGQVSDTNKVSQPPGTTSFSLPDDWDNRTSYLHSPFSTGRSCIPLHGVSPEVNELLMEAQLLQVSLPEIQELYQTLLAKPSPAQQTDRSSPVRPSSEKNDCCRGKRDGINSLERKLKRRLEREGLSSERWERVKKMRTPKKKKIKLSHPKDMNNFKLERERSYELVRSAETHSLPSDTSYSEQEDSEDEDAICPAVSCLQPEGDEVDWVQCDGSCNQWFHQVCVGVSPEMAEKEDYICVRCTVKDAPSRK
# Procedure, shortened: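 KDM5BDeltaAP (200nM final) preincubated 10 min with compound, then 12.5uM H3K4Me3, 25uM a-ketoglutarate, ascorbate, Fe(II), NAD+ and FDH added; 50mM HEPES pH 7.5, 0.01% Tween-20. NADH fluorescence (340/450 nm) change over 30 min, room temperature.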
# [10] = Tertiary RLuc qRT-PCR qHTS assay for Zika virus inhibitors (AID 1347169); further: nearly all actives have a fitted effect of over 55% in size; further: potency means the concentration at half of the fitted maximal effect; on activity change, negative = inhibition: top concentration of the series differs between compounds
# Procedure, shortened: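 Vero cells (1,000 per well) plated overnight at 37 degrees C, treated with compound in DMSO, then infected with recombinant ZIKV-RLuc (Cambodian) at MOI 1-2 for 48-72 hrs. Live-cell Renilla luciferase substrate added; luminescence read after 1-1.5 hrs.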
structure (smiles),measurement,setting,value
O=C(O)c1cccc(-c2noc(-c3ccccc3F)n2)c1,Potency,[1],inactive
same,Potency,[2],inactive
CN(c1nccc(=O)[nH]1)C1CCN(c2nc3ccccc3n2Cc2ccc(F)cc2)CC1,Potency,[1],inactive
same,Potency,[2],inactive
c1cnc2cc3c(cc2n1)C1CNCC3C1,Potency,[1],inactive
same,Potency,[3],inactive
same,Potency,[2],inactive
CN(C)c1ccc(O)c2c1C[C@H]1C[C@H]3[C@H](N(C)C)C(=O)C(C(N)=O)=C(O)[C@@]3(O)C(=O)C1=C2O,Potency,[4],44.1 µM (active) and 35 µM (active)
same,Potency,[5],141 µM (active)
same,Potency,[6],89.1 µM (active)
same,Potency,[7],inactive
same,Potency,[8],inactive
Cc1ccc(NC(=O)c2ccc(CN3CCN(C)CC3)cc2)cc1Nc1nccc(-c2cccnc2)n1,Potency,[1],inactive
CC(C)c1ccc2c(c1)c(SC(C)(C)C)c(CC(C)(C)C(=O)O)n2Cc1ccc(Cl)cc1,Potency,[4],1.56 µM (active)
same,Potency,[5],14.1 µM (active)
same,Potency,[6],14.1 µM (active)
same,outcome,[9],inactive
same,Potency,[8],inactive
O=C(OC1C[C@H]2CC[C@@H](C1)[N+]21CCCC1)C(O)(c1ccccc1)c1ccccc1 (some centres not stated),Potency,[1],inactive
CC(=O)NC[C@H]1CN(c2ccc(N3CCOCC3)c(F)c2)C(=O)O1,Potency,[1],inactive
same,Potency,[3],inactive
N[C@@H](Cc1cc(I)c(Oc2cc(I)c(O)c(I)c2)c(I)c1)C(=O)O,Potency,[1],6.31 µM (active)
same,Potency,[4],9.67 µM (active) and 12.6 µM (active)
same,Potency,[5],inactive
same,Potency,[6],10 µM (active)
same,Potency,[7],inactive
same,"activity change, negative = inhibition",[10],-3.48% [at 0.566 µM]
COc1cc(Nc2c(C#N)cnc3cc(OCCCN4CCN(C)CC4)c(OC)cc23)c(Cl)cc1Cl,Potency,[1],inactive
COc1cc2c(N3CCN(C(=O)Nc4ccc(OC(C)C)cc4)CC3)ncnc2cc1OCCCN1CCCCC1,Potency,[1],inactive
COc1c(O)cc2c(c1O)[C@@H]1O[C@H](CO)[C@@H](O)[C@H](O)[C@H]1OC2=O,Potency,[1],inactive
COc1ccc2cc([C@H](C)C(=O)O)ccc2c1,Potency,[1],inactive
same,outcome,[9],inactive
same,Potency,[3],inactive
Clc1ccc(C(Cn2ccnc2)OCc2c(Cl)cccc2Cl)c(Cl)c1 (configuration not stated),Potency,[1],inactive
same,Potency,[2],inactive
CCCS(=O)c1ccc2nc(NC(=O)OC)[nH]c2c1 (configuration not stated),Potency,[1],inactive
same,Potency,[2],inactive
Cc1cc2c(s1)Nc1ccccc1N=C2N1CCN(C)CC1,Potency,[1],inactive
same,Potency,[2],inactive
Cc1nccn1CC1CCc2c(c3ccccc3n2C)C1=O (configuration not stated),Potency,[1],inactive
OC(CN1CCN(c2cccc(Cl)c2)CC1)C(c1ccccc1)c1ccccc1 (configuration not stated),Potency,[1],inactive
same,outcome,[9],inactive
CC(C)C[C@H](NC(=O)[C@H](Cc1ccccc1)NC(=O)c1cnccn1)B(O)O,Potency,[1],inactive
same,Potency,[7],inactive
same,Potency,[8],0.0466 µM (active)
same,Potency,[10],0.037 µM (active)
CCN(CCO)CCCC(C)Nc1ccnc2cc(Cl)ccc12 (configuration not stated),"activity change, negative = inhibition",[1],-6.84% [at 4.91 µM]
same,"activity change, negative = inhibition",[2],-5.56% [at 3.83 µM]
CN(C)CCCC1(c2ccc(F)cc2)OCc2cc(C#N)ccc21 (configuration not stated),Potency,[1],inactive
same,outcome,[9],inactive
same,Potency,[3],inactive
Cc1ccc(Nc2nccc(N(C)c3ccc4c(C)n(C)nc4c3)n2)cc1S(N)(=O)=O,Potency,[1],inactive
COc1ccc(C2(C#N)CCC(C(=O)O)CC2)cc1OC1CCCC1 (configuration not stated),Potency,[1],inactive
CC(=O)O[C@H]1C(=O)[C@@]2(C)C([C@H](OC(=O)c3ccccc3)[C@]3(O)C[C@H](OC(=O)[C@H](O)[C@@H](NC(=O)c4ccccc4)c4ccccc4)C(C)=C1C3(C)C)[C@]1(OC(C)=O)CO[C@@H]1C[C@@H]2O (some centres not stated),Potency,[1],inactive
same,outcome,[9],inactive
COCCCOc1ccnc(CS(=O)c2nc3ccccc3[nH]2)c1C (configuration not stated),Potency,[1],inactive
same,Potency,[2],inactive
CC(C)c1nc(CN(C)C(=O)N[C@H](C(=O)N[C@@H](Cc2ccccc2)C[C@H](O)[C@H](Cc2ccccc2)NC(=O)OCc2cncs2)C(C)C)cs1,Potency,[1],inactive
same,Potency,[2],inactive
CN(C)C(=O)[C@H](O)[C@H](Cc1ccccc1)NC(=O)c1cc2cc(Cl)ccc2[nH]1,Potency,[1],inactive
same,Potency,[7],inactive
same,Potency,[8],inactive
same,Potency,[10],inactive
same,Potency,[3],inactive
CCC1=C(C)CN(C(=O)NCCc2ccc(S(=O)(=O)NC(=O)NC3CCC(C)CC3)cc2)C1=O (configuration not stated),Potency,[1],inactive
COc1ccccc1N1CCN(CCN(C(=O)C2CCCCC2)c2ccccn2)CC1,Potency,[1],inactive
same,outcome,[9],inactive
same,Potency,[3],inactive
Cc1nc(Nc2ncc(C(=O)Nc3c(C)cccc3Cl)s2)cc(N2CCN(CCO)CC2)n1,Potency,[1],inactive
same,Potency,[5],inactive
same,Potency,[7],282 µM (active)
same,Potency,[8],79.4 µM (active)
same,Potency,[10],0.224 µM (active)
C=C(c1ccc(C(=O)O)cc1)c1cc2c(cc1C)C(C)(C)CCC2(C)C,Potency,[4],1.96 µM (active) and 2.47 µM (active)
same,Potency,[5],22.4 µM (active)
same,Potency,[6],7.94 µM (active)
same,Potency,[8],inactive
